Compounds without any hit were thinned out: in the full panel of roughly 79,000, 15% have a hit. Active and inactive are the calls of the source. Rule as the data show it: active = growth inhibition above about 70%; inactive = the rest.
Key:
[1] = NCI Yeast Anticancer Drug Screen. Data for the rad52 strain (AID 147);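 also: 0% = growth of vehicle-treated control cultures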; conditions: S. cerevisiae rad52 mutant growth inhibition, active compounds read high
How it was run: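 Yeast strain carrying a DNA damage repair alteration was exposed to test compounds. Growth inhibition was measured relative to vehicle-treated controls.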

[2] = NCI Yeast Anticancer Drug Screen. Data for the rad50EPP+ strain (AID 151);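 also: 0% = growth of vehicle-treated control cultures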; conditions: S. cerevisiae rad50 mutant strain, active compounds read high
How it was run: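 Yeast strain carrying rad50 alteration (rad50EPP+) exposed to compounds; growth inhibition measured relative to vehicle-treated controls.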

[3] = NCI Yeast Anticancer Drug Screen. Data for the mgt1 strain (AID 153); conditions: S. cerevisiae mgt1 mutant growth inhibition, active compounds read high
How it was run: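 Yeast mgt1 strain (DNA repair/cell-cycle alteration panel) exposed to compounds; growth inhibition measured relative to vehicle-treated controls.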

[4] = NCI Yeast Anticancer Drug Screen. Data for the rad50 strain (AID 155);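 also: 0% = growth of vehicle-only cultures of the same strain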; conditions: S. cerevisiae rad50 strain growth inhibition, active compounds read high
How it was run: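 Inhibition values express reduced yeast growth in compound-treated cultures relative to vehicle-treated controls.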

[5] = NCI Yeast Anticancer Drug Screen. Data for the mec2-1 strain (AID 157); conditions: S. cerevisiae mec2-1 strain, active compounds read high
How it was run: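 mec2-1 yeast strain, carrying an alteration in DNA damage repair or cell cycle control, was exposed to compounds; growth inhibition was measured relative to vehicle-treated controls.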

[6] = NCI Yeast Anticancer Drug Screen. Data for the rad14 strain (AID 159);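 also: 0% = growth of vehicle-treated control cultures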; conditions: S. cerevisiae rad14 strain growth inhibition, active compounds read high
How it was run: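 A mutant yeast strain defective in DNA damage repair is treated with compound; inhibition of its growth is scored against untreated, vehicle-exposed cultures.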

[7] = NCI Yeast Anticancer Drug Screen. Data for the sgs1 mgt1 strain (AID 161);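 also: 0% = growth of cultures given vehicle only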; conditions: S. cerevisiae sgs1 mgt1 strain, active compounds read high
How it was run: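 Growth of a repair-deficient yeast mutant was monitored after compound treatment and expressed as inhibition relative to vehicle-treated cultures.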

[8] = NCI Yeast Anticancer Drug Screen. Data for the CLN2oe strain (AID 163);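 also: 0% = growth of vehicle-only control cultures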; conditions: S. cerevisiae CLN2oe strain, active compounds read high
How it was run: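 Yeast cells carrying a defined cell-cycle control alteration were exposed to test compounds. Growth inhibition was scored against vehicle-treated control cultures.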

[9] = NCI Yeast Anticancer Drug Screen. Data for the cln2 rad14 strain (AID 165);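 also: 0% = growth equal to vehicle treated cultures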; conditions: S. cerevisiae cln2 rad14 strain, active compounds read high
How it was run: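 Yeast carrying cln2 and rad14 alterations (cell cycle control and DNA damage repair) were exposed to compounds. Growth inhibition was measured against vehicle-treated controls.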

[10] = NCI Yeast Anticancer Drug Screen. Data for the bub3 strain (AID 167); conditions: S. cerevisiae bub3 mutant strain, active compounds read high
How it was run: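 Steps: expose the mutant yeast strain to compound; grow alongside vehicle-treated cultures; measure growth; express inhibition against the vehicle cultures.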

[11] = NCI Yeast Anticancer Drug Screen. Data for the mlh1 strain (AID 171);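 also: 0% = growth of vehicle-treated control cultures of the same strain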; conditions: S. cerevisiae mlh1 strain growth inhibition, active compounds read high
How it was run: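 Yeast carrying a defined genetic alteration in DNA damage repair or cell cycle control were exposed to test compounds. Growth inhibition was measured relative to vehicle-treated controls.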

[12] = NCI Yeast Anticancer Drug Screen. Data for the mlh1 rad18 strain (AID 175); conditions: S. cerevisiae mlh1 rad18 strain growth inhibition, active compounds read high
How it was run: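 Growth inhibition of the yeast strain was measured after compound exposure and expressed relative to vehicle-treated controls. The strain carries defined defects in DNA damage repair.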

[13] = NCI Yeast Anticancer Drug Screen. Data for the rad18 strain (AID 177); conditions: S. cerevisiae rad18 mutant growth inhibition, active compounds read high
How it was run: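 Yeast carrying a defined DNA damage repair alteration were exposed to compounds. Growth inhibition was expressed relative to vehicle-treated controls.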

[14] = NCI Yeast Anticancer Drug Screen. Data for the wt2 strain (AID 169);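 also: 0% = growth of vehicle-treated yeast cultures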; conditions: S. cerevisiae wt2 strain growth inhibition, active compounds read high
How it was run: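 Yeast cells were exposed to test compounds, and growth inhibition was measured relative to vehicle-treated controls.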

[15] = at 5.0 µM (retest, dose inferred, filed as 0.5)
[16] = at 50.0 µM (retest, dose inferred, filed as 5.0)

Measured: growth inhibition

Cc1cc(CO)c(O)c(CNCc2cc(C)cc(CO)c2O)c1
inactive: [1]; at 1.2 µM 4% | [1]; at 3.7 µM 8% | [1]; at 11.0 µM 14% | [1]; at 33.0 µM 22% | [2]; at 1.2 µM -24% | [2]; at 3.7 µM -23% | [2]; at 11.0 µM -33% | [2]; at 33.0 µM -29% | [2]; at 100.0 µM -13% | [3]; at 1.2 µM -13% | [3]; at 3.7 µM -17% | [3]; at 11.0 µM -18% | [3]; at 33.0 µM -9% | [4]; at 1.2 µM 2% | [4]; at 3.7 µM 7% | [4]; [15] -25% | [4]; at 11.0 µM 2% | [4]; at 33.0 µM 19% | [5]; at 1.2 µM -14% | [5]; at 3.7 µM -7% | [5]; [15] -32% | [5]; at 11.0 µM -27% | [5]; at 33.0 µM -18% | [5]; [16] 42% | [6]; at 1.2 µM -16% | [6]; at 3.7 µM -29% | [6]; at 11.0 µM -42% | [6]; at 33.0 µM 35% | [7]; [15] -2% | [7]; [16] 22% | [8]; at 1.2 µM -10% | [8]; at 3.7 µM -24% | [8]; at 11.0 µM -25% | [8]; at 33.0 µM -14% | [9]; [15] -17% | [9]; [16] 48% | [10]; at 1.2 µM -14% | [10]; at 3.7 µM -6% | [10]; [15] -21% | [10]; at 11.0 µM -13% | [10]; at 33.0 µM -13% | [10]; [16] 52% | [10]; at 50.0 µM 68.8% | [11]; at 1.2 µM -27% | [11]; at 3.7 µM -30% | [11]; at 11.0 µM -13% | [11]; at 33.0 µM -7% | [12]; [15] 17% | [13]; at 1.2 µM 1% | [13]; at 3.7 µM -6% | [13]; at 11.0 µM -4% | [13]; at 33.0 µM 4%
active: [1]; at 100.0 µM 98% | [3]; at 100.0 µM 98% | [4]; [16] 88% | [4]; at 50.0 µM 89.5% | [4]; at 100.0 µM 98% | [5]; at 50.0 µM 77.2% | [5]; at 100.0 µM 98% | [6]; at 100.0 µM 97% | [7]; at 50.0 µM 90.6% | [8]; at 100.0 µM 98% | [9]; at 50.0 µM 72% | [10]; at 100.0 µM 98% | [11]; at 100.0 µM 98% | [12]; [16] 96% | [12]; at 50.0 µM 74.3% | [13]; at 100.0 µM 98%

COc1ccc(Br)c(C(=O)Sc2nnnn2-c2cccc(Cl)c2)c1
inactive: [1]; at 1.2 µM 23% | [1]; at 3.7 µM 29% | [1]; at 11.0 µM 24% | [1]; at 33.0 µM 43% | [2]; at 1.2 µM 3% | [2]; at 3.7 µM -19% | [2]; at 11.0 µM 9% | [2]; at 33.0 µM 65% | [3]; at 1.2 µM -10% | [3]; at 3.7 µM 11% | [3]; at 11.0 µM 16% | [3]; at 33.0 µM 30% | [4]; at 1.2 µM 2% | [4]; at 3.7 µM 21% | [4]; [15] 42% | [4]; at 11.0 µM 6% | [4]; at 33.0 µM 42% | [5]; at 1.2 µM 13% | [5]; at 3.7 µM -9% | [5]; [15] 40% | [5]; at 11.0 µM -14% | [5]; at 33.0 µM 12% | [6]; at 1.2 µM -8% | [6]; at 3.7 µM -5% | [6]; at 11.0 µM -30% | [6]; at 33.0 µM -16% | [7]; [15] -19% | [8]; at 1.2 µM 6% | [8]; at 3.7 µM 3% | [8]; at 11.0 µM 3% | [8]; at 33.0 µM 5% | [9]; [15] 58% | [10]; at 1.2 µM 13% | [10]; at 3.7 µM 11% | [10]; [15] 23% | [10]; at 11.0 µM -22% | [10]; at 33.0 µM 8% | [14]; at 1.2 µM -11% | [14]; at 3.7 µM -15% | [14]; at 11.0 µM -35% | [14]; at 33.0 µM -8% | [11]; at 1.2 µM -14% | [11]; at 3.7 µM -21% | [11]; at 11.0 µM -25% | [11]; at 33.0 µM 3% | [12]; [15] 47% | [12]; [16] 67% | [13]; at 1.2 µM -24% | [13]; at 3.7 µM -10% | [13]; at 11.0 µM -8% | [13]; at 33.0 µM 52%
active: [1]; at 100.0 µM 96% | [2]; at 100.0 µM 92% | [3]; at 100.0 µM 95% | [4]; [16] 71% | [4]; at 50.0 µM 87.6% | [4]; at 100.0 µM 93% | [5]; [16] 72% | [5]; at 50.0 µM 88.9% | [5]; at 100.0 µM 94% | [6]; at 100.0 µM 89% | [7]; [16] 89% | [7]; at 50.0 µM 87.8% | [8]; at 100.0 µM 94% | [9]; [16] 83% | [9]; at 50.0 µM 76.2% | [10]; [16] 81% | [10]; at 50.0 µM 88.2% | [10]; at 100.0 µM 93% | [14]; at 100.0 µM 93% | [11]; at 100.0 µM 92% | [12]; at 50.0 µM 85% | [13]; at 100.0 µM 93%
